Data from PubChem BioAssay AID1903 (Southern Research Specialized Biocontainment Screening …, 2009).
The whole screen tested about 310,000 compounds, of which about 1,200 (0.39%) were called active. No rule for the calls is given here. The list is a sample of the results. Entries with a potency or affinity are not part of this list.

target: Large T antigen (Simian virus 40) (UniProt P03070); assay: TAg ATPase/helicase activity blockers – biochemical (AID 1903); details: SV40 large T antigen ATPase/helicase inhibition assay; at 20 µM; hits give high values
Sequence (P03070 whole entry, looked up): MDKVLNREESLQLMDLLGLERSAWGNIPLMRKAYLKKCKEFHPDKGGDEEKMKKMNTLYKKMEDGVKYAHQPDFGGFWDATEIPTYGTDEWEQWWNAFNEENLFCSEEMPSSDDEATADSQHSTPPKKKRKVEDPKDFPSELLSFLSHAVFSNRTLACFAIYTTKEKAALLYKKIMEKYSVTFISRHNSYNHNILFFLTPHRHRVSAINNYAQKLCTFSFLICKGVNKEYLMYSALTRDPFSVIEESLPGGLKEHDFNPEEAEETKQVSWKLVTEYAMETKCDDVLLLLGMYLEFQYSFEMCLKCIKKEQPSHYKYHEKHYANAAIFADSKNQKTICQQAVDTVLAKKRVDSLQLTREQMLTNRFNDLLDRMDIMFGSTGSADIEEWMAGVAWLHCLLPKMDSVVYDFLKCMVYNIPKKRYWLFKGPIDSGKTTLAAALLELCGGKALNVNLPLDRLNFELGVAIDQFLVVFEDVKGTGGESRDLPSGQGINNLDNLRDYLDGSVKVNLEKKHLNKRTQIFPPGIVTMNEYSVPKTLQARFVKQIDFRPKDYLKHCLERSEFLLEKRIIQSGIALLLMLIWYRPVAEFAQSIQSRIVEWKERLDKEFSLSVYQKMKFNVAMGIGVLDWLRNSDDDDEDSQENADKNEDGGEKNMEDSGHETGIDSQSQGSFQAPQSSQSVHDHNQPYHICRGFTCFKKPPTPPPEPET

inhibition, inactive:
O=C(OCc1nnc(-c2ccccc2)o1)c1ccc(CO)cc1 3.3%, CCO[C@H]1OC(C(=O)NCc2nc3ccccc3[nH]2)=C[C@@H](c2ccccc2)[C@@H]1CCCO 1.96%, CCOc1ccc(C(=O)OCC(=O)c2c(N)n(C)c(=O)n(C)c2=O)cc1OCC 1.22%, COc1ccc(C(=O)OCC(=O)c2c(N)n(C)c(=O)n(C)c2=O)cc1OC -4.08%, O=C(NC(=S)Nc1ccc(S(=O)(=O)N2CCCCC2)cc1)c1ccc(Cl)cc1 1.56%, COC(=O)c1ccc(CN2C(=O)c3ccccc3C2=O)o1 10.1%, CSc1nc(-c2ccccc2)nc(NC(=O)c2ccccc2)c1C(C)=O 5.31%, COC(=O)C1=C[C@@H](C(=O)OC)[C@@H]2C3=C(C(=O)[C@]2(CC(C)C)NC(=O)c2ccccc2)[C@H](C)n2c(=O)n(-c4ccccc4)c(=O)n2[C@@H]3C1 19.3%, C/C(=N\NC(=O)c1nnn(-c2nonc2N)c1-c1cccs1)c1cccnc1 -7.39%, CC1N(C)c2cccc3cccc(c23)N1C 32.1%, CN1C(=O)N(C)c2cccc3cccc1c23 21.8%, OC(COCc1ccc2c(c1)OCO2)CN1CCCCC1 (stereo unspecified) 4.66%, COc1ccc(S(=O)(=O)NNC(=O)Cc2csc(C)n2)cc1[N+](=O)[O-] 10.2%, CCN1CCN(c2cc(C)c3cc(NC(=O)Cc4ccc(OC)c(OC)c4)ccc3n2)CC1 2.02%, CC1C(=O)OC(c2ccc(Br)cc2)C(C)(C)C1=O (stereo unspecified) 29.1%, CCOc1ccc2c(c1)C(c1ccccc1)=NNC(c1ccccc1)=N2 4.86%, CC(=O)Nc1ccc(NC(=O)CSc2nc3nc(C)cc(C)c3c(=O)[nH]2)cc1 9.68%, CC(C)c1ccc(NC(=O)CSc2nc3c(c(=O)[nH]2)CCC3)cc1 10.4%, CCN(c1ccc(NC(=O)CSc2nnc3nc(C)cc(C)n23)cc1)C(C)C 36%, Cc1cc(C)c2c(=O)[nH]c(SCC(=O)Nc3ccc(N(C)C)cc3)nc2n1 31.4%, CCc1nc(SCC(=O)Nc2ccc(N(C)C)cc2)c2ccccc2n1 18.1%, O=C(CSc1nc2c(c(=O)[nH]1)CCC2)Nc1ccc(F)cc1 22%, CCN(CC)c1ccc(NC(=O)CSc2nc(C)cc(=O)[nH]2)cc1 35.5%, Cc1cc(C)n2c(SCC(=O)Nc3ccc(F)cc3)nnc2n1 8.2%, Cc1ccc([N+](=O)[O-])cc1NC1CC(O)C(CO)O1 (stereo unspecified) 3.41%, CN(C)CCN(C(=O)c1ccc(S(=O)(=O)N2CCc3ccccc32)cc1)c1nc2ccc(F)cc2s1 14.4%, Cc1ccc(S(=O)(=O)/C(C#N)=C/c2c(N3CC(C)OC(C)C3)nc3c(C)cccn3c2=O)cc1 (stereo unspecified) 23.9%, COc1cc2c(cc1OC)CN(C(=O)/C=C/c1cc(OC)c(OC)c(OC)c1)CC2 7.46%, O=C(N/N=C\c1ccc(OC(=O)c2ccco2)cc1)c1ccc(Cl)cc1 11.3%, O=C(N/N=C/c1ccc(OC(=O)c2ccco2)cc1)c1ccncc1 15.9%, C=CCc1ccccc1OCC(O)Cn1ccnc1C (stereo unspecified) 10.2%, CC(C)c1cc(=O)oc2c3c4c(cc12)CCCN4CCC3 4.43%, O=c1ccc2cc3c4c(c2o1)CCCN4CCC3 3.45%, CCc1ccc(NC(=O)[C@H](NC(=O)[C@@H]2Cc3ccccc3CN2)c2ccccc2)cc1 7.36%, CCCc1c(C(=O)N/N=C/C(C)=C/c2ccccc2)nnn1-c1nonc1N 15.4%, O=C(Cn1nnc(-c2ccc(NC(=O)c3ccccc3F)cc2)n1)NCc1ccc(F)cc1 16.3%, CCCc1nnc(NC(=O)Cn2c(=O)oc3ccccc32)s1 3.95%, CCc1nnc(NC(=O)Cn2c(=O)oc3ccccc32)s1 1.21%, N/C(=N\NS(=O)(=O)c1ccccc1)c1ccccn1 16.4%, Cc1nnc(NC(=O)CSc2nnc(C)n2Cc2ccccc2)s1 -83.7%, COC(=O)Nc1ccc([N+](=O)[O-])cc1OC 3%, COc1ccc(OC(=O)Nc2ccc([N+](=O)[O-])cc2OC)cc1 0.1%, Oc1cccc(/C=N/Nc2ncnc3c2ncn3Cc2ccccc2)c1 10.2%, COc1cccc(/C=N/Nc2ncnc3c2ncn3Cc2ccccc2)c1O 18.1%, CCc1nn(CC(=O)N2CCC(C(N)=O)CC2)c(=O)c2cc3occc3n12 5.76%, CCCCC(=O)N1C/C=C\[C@H](c2ccc(OC)cc2)N(Cc2ccc(F)cc2)C(=O)[C@@H]1C -1.49%, Cc1c(C(=O)OCC(=O)NCc2ccccc2)oc2ccccc12 13.4%, COC(=O)c1ccccc1NC(=O)c1cnn2c(C)cc(C)nc12 -5.22%, CCn1c(/C=C/c2cc(Br)ccc2O)nc2ccccc2c1=O 27%, CCn1c(/C=C/c2ccc(O)cc2)nc2ccccc2c1=O 26.9%, O=C(O)c1ccc(-n2c(/C=C/c3ccccc3)nc3ccccc3c2=O)cc1 13.9%, COc1ccc(/C=C/c2nc3ccccc3c(=O)n2-c2cccc(C(=O)O)c2)cc1 12.5%, CC(C)c1ccc(NC(=O)CSc2nc(-c3ccccc3F)nc3nc[nH]c23)cc1 3.55%, CCOc1ccc(CCNC(=O)CCC(=O)Nc2ccc3nc(N4CCN(C)CC4)cc(C)c3c2)cc1OCC 2.93%, O=C(CCl)N1c2ccccc2CCc2ccccc21 8.1%, O=C(CN1CCCCC1)N1c2ccccc2CCc2ccccc21 0.59%, Cc1cc(NS(=O)(=O)Cc2ccccc2)no1 3.2%, CCCN(C(=O)c1ccc(N(C)S(=O)(=O)c2ccc(C)cc2)cc1)C1CCS(=O)(=O)C1 (stereo unspecified) 11%, Cc1ccc(C)c(NS(=O)(=O)c2ccc(OCC(=O)N3CCOCC3)cc2)c1 4.78%, COc1cc(C(=S)N2CCCCC2)ccc1O 29.3%, COc1cc(C(=O)OCCN2CCCCC2)ccc1O 29.6%, O=C(NCCOc1ccccc1)C1CCC(=O)N(CCc2ccccn2)C1 (stereo unspecified) 5.44%, CN(C)c1ccc(C2/C(=C(/O)c3ccc(Br)cc3)C(=O)C(=O)N2C)cc1 (stereo unspecified) 8.15%, CC(C)C[C@H](NC(=O)[C@@H]1Cc2c([nH]c3ccccc23)C2c3ccccc3C(=O)N21)C(=O)NCC1CCCO1 (stereo partly specified) 8.64%, O=C1OCC/C1=C\c1ccccc1 6.44%, Cc1ccc(/C=C2\CCOC2=O)cc1 10.9%, CC(NC(=O)c1cc(S(=O)(=O)N2CCCC2)cn1C)c1ccccc1 (stereo unspecified) 5.41%, CN1C(C(=O)NCCc2cccs2)CC2Cn3c(nc4ccccc43)C21 (stereo unspecified) 21.1%, CC1(C)Cc2nc3n[nH]c(N)c3cc2CO1 -1.93%, CCc1ccc2nc3nc(C)cc(C)c3c(N)c2c1 17.6%, Nc1[nH]nc2nc3ccccc3cc12 36%, Cc1cc2cc3c(=O)[nH]c(=O)[nH]c3nc2cc1C -1.5%, Cc1ccc2cc3c(N)c4c(C)ccc(C)c4nc3nc2c1 1.71%, CCc1ccc2nc(N)sc2c1 9.15%, CCn1cc(CNC(=O)c2cc(-c3ccccc3OC)nc3ccccc23)c(C)n1 4.15%, O=C(c1ccc(Cl)cc1)c1oc2ccccc2c1CS(=O)(=O)c1ccccc1 1.36%, c1ccc(Oc2ccc3ccccc3n2)cc1 7.16%, COc1ccc(N(CC(=O)N2CCOCC2)S(C)(=O)=O)cc1OC 4.22%, CCCCn1c(=O)[nH]c(=O)c2c(C(=O)OCC)cc(-c3cccs3)nc21 4.89%, Cc1cc(NC(=O)c2cc(C(C)C)on2)nn1Cc1ccc(Cl)cc1 -0.65%, COC(=O)c1[nH]c2cccc(OC)c2c1NC(=O)CCN1CCSCC1 2.77%, CCN(CC)C(=O)C1CCC(CNS(=O)(=O)c2cccc3nsnc23)CC1 (stereo unspecified) 5.44%, COc1ccccc1C(=O)NCCC(=O)Nc1nc2ccccc2[nH]1 10.6%, CCCCN1C(=O)/C(=C(/C#N)C(=O)N2CCCC2)c2ccccc21 7.04%, CCOC(=O)/C(C#N)=C1/C(=O)N(Cc2ccccc2)c2ccccc21 11%, O=C(CN1C(=O)C2CCCCC2C1=O)Nc1nc(-c2ccc(F)cc2)cs1 (stereo unspecified) 12.1%, COc1ccc(Nc2cccc(Cl)c2)c(C(=O)O)c1 33.4%, COc1ccc(Nc2ccccc2C(=O)O)cc1 31.6%, COc1cc(/C=N/Nc2ccccn2)cc(OC)c1O 29.8%, COc1cc(/C=N/Nc2nc(C)cc(=O)[nH]2)ccc1O 35.4%, COc1ccc(/C=N/Nc2ccccn2)cc1OC 9.61%, COc1ccc(/C=N/Nc2ccccn2)cc1O 36.9%, Cn1c(N/N=C\c2cccc(O)c2)cc(=O)n(C)c1=O -5.57%, COc1cc(/C=N/Nc2ccc(C(=O)O)cc2)ccc1O 29.4%, COc1ccc(/C=N/Nc2nc(=O)[nH]nc2C)cc1OC 13.7%, COc1ccc(/C=N/Nc2cc(=O)n(C)c(=O)n2C)cc1OC 9.25%
